Screening results deposited in PubChem by National Center for Advancing Translational Sciences (NCATS).
AID923: qHTS Assay for Allosteric/Competitive Inhibitors of Caspase-1: Spectroscopic Profiling in AFC Spectral Region; compound fluorescence, AFC spectral region (405/520 nm); Potency, µM (doses to about 57.5 µM), hits mostly activators; actives 1.1% (n = 75,000)
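Titrations up to 57 uM read every 20 sec for 3 min (405/520 nm) with 50 nM caspase 1 and 5 uM Ac-WEHD-AFC, pH 7.5 HEPES buffer. Fluorescence-vs-time intercept gave baseline, scaled against on-plate AFC standard.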
CRE Fsk mod: Cell signaling CRE-BLA (Fsk stim) | CHO CRE-bla reporter (cAMP response element driving beta-lactamase), forskolin EC10, beta-lactamase ratio | Potency, µM (titrated, usually from 38.2 µM), actives largely listed as activators | actives 2.5% (n = 71,000) | AID 662, 2007; active = well fitted activation curve with a large enough effect in the signal ratio, with a control signal flat, not every such curve was filed as active; inconclusive = small, poorly fitted or top-dose-only effect, or effect the other way, or a change in a side signal; the % refers to the signal ratio
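Modulation of forskolin signalling: compounds in titration series added with EC10 NKH 477 to CHO cells carrying a CRE-driven beta-lactamase reporter, 3 h, 37C. CCF4 FRET ratio (460/530 nm, ex 405 nm) gives %activity and AC50.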
HADH2 inhib: qHTS Assay for Inhibitors of HADH2 (Hydroxyacyl-Coenzyme A Dehydrogenase, Type II) | 3-hydroxyacyl-CoA dehydrogenase type-2 (Homo sapiens), Q99714 | recombinant HADH2, NADH fluorescence, beta-hydroxybutyryl-CoA | Potency, µM (titrated, usually from 57.1 µM), actives largely listed as inhibitors | actives 3.4% (n = 73,000) | AID 886, 2007; also: nearly all actives have a fitted effect of over 60% in size
Target sequence (Q99714 whole entry, looked up, one chain of several): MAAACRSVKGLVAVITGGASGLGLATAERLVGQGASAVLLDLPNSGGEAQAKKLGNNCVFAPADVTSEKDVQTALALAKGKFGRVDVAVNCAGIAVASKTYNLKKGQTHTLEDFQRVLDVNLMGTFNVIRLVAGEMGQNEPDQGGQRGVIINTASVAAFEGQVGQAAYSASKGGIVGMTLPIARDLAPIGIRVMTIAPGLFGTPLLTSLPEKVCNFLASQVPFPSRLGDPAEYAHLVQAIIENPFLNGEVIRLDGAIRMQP
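20 nM HADH2 + cpd, 15 min RT; add 1 mM NAD+/90 uM beta-hydroxybutyryl-CoA; kinetic fluorescence 360/450 nm, 4 min. Tris-HCl pH 9.0, 0.01% Tween-20.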
HSD17B inhib: qHTS Assay for Inhibitors of HSD17B4, hydroxysteroid (17-beta) dehydrogenase 4; 3-hydroxyacyl-CoA dehydrogenase type-2 (Homo sapiens), Q99714; recombinant HSD17B10, NADH fluorescence kinetic; Potency, µM (titrated, usually from 57.1 µM), most hits filed as inhibitors; actives 7.6% (n = 75,000); AID 893, 2007;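 also: the protocol describes HADH2 (HSD17B10) and not the HSD17B4 of the title; nearly all actives have a fitted effect of over 70% in size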
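Activity followed as NADH fluorescence increase (ex 360, em 450 nm) every 30 seconds for 4 min, using final 90 uM beta-hydroxybutyryl CoA and 1 mM NAD+. Recombinant His-tagged enzyme, 20 nM, pH 9.0 Tris buffer, 15 min compound preincubation.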
4MU fluor: qHTS Assay for Spectroscopic Profiling in 4-MU Spectral Region. AID 589, 2007. max dye-equivalent concentration, M. compound autofluorescence, 340/450 nm, 4-MU equivalents; stronger effect = higher value. actives 11% (n = 59,000); in the data active = max dye-equivalent concentration above about 10 nM; inconclusive = mostly about 1.1 nM to 9.6 nM
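Intrinsic fluorescence at 340/450 nm (ex/em) was read after 15 min at room temperature in pH 8.0, 100 mM Tris. Each compound concentration expressed as 4-MU-equivalent concentration from a six-point 4-MU standard series on each plate.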
A350 fluor: qHTS Assay for Spectroscopic Profiling in A350 Spectral Region; Compound autofluorescence, 340/450 nm, Alexa 350 dye-equivalents; stronger effect = higher value; max dye-equivalent concentration, M; actives 11% (n = 59,000); in the data active = max dye-equivalent concentration above about 10 nM; inconclusive = mostly about 1.1 nM to 9.6 nM
A number is an active result; [ ] = another dose, or the depositor's remark. Most compounds without a hit are left out; they make up all but 14% or so of the library. Unless noted, calls follow the shape of the dose curve; as a rule, active = well fitted curve in the direction sought with a large enough effect; inconclusive = small, poorly fitted or top-dose-only effect, or another doubt; inactive = no such curve, though single readings can be large; an effect the other way counts as inactive or inconclusive.

Screening CN(C(=O)c1cccs1)c1ccccc1C(=O)O returned AID923 inactive, CRE Fsk mod inactive[7.6 µM], HADH2 inhib inconclusive and HSD17B inhib 25µM.
COc1cccc(/C=N/n2c(C)nc3ccccc3c2=O)c1O was read as AID923 inactive, CRE Fsk mod inactive, HADH2 inhib inactive, HSD17B inhib inactive, 4MU fluor inactive and A350 fluor inconclusive.
`O=c1c2ccccc2nc(-c2ccccc2)n1CCN1CCOCC1` gave AID923 inactive, CRE Fsk mod inactive, HADH2 inhib inactive, HSD17B inhib inactive, 4MU fluor inconclusive and A350 fluor inconclusive.
Screening CC1CC[C@]2(CO)CC[C@]3(C)C(=CCC4[C@@]5(C)CCC(O)C(C)(C)C5CC[C@@]43C)C2C1C (stereo partly specified) returned AID923 inactive and HSD17B inhib inactive.
CC(=O)O[C@]1(C(C)=O)CC[C@@H]2[C@@H]3C=C(Cl)C4=CC(=O)[C@H]5C[C@@H]5[C@]4(C)[C@H]3CC[C@]21C was read as AID923 inactive, CRE Fsk mod inactive, HADH2 inhib inactive, HSD17B inhib inactive, 4MU fluor inconclusive and A350 fluor inconclusive.
`O=c1c(O)cc(C2Oc3cc(O)cc(O)c3CC2O)cc2c(C3Oc4cc(O)cc(O)c4CC3O)cc(O)c(O)c12` (stereo unspecified) gave AID923 inactive and HSD17B inhib 7.9µM.
`N[C@H](CCC(=O)N[C@H](CSN=O)C(=O)NCC(=O)O)C(=O)O` gave AID923 inactive, CRE Fsk mod inactive, HADH2 inhib inconclusive, HSD17B inhib inconclusive, 4MU fluor inactive and A350 fluor inactive.
For CN(C)CCNS(=O)(=O)N(C)C the results were AID923 inactive[11.5 µM], CRE Fsk mod inactive[7.6 µM], HADH2 inhib inactive[11.4 µM], HSD17B inhib inactive[11.4 µM], 4MU fluor inactive and A350 fluor inactive.
Screening COc1cc(S(=O)(=O)N(C)C)ccc1F returned AID923 inactive, CRE Fsk mod inactive, HADH2 inhib inactive, HSD17B inhib inactive, 4MU fluor 1.9e-08M and A350 fluor 2e-08M.
CCc1nc(-c2ccc(-c3ccc(OC)cc3)nc2OC)no1 was read as AID923 inactive, CRE Fsk mod inconclusive, HADH2 inhib inactive, HSD17B inhib 31.6µM, 4MU fluor 5.12e-08M and A350 fluor 5.07e-08M.
Screening CCn1c(N)c(C(N)=O)sc1=S returned AID923 inactive, CRE Fsk mod inactive, HADH2 inhib 25µM, HSD17B inhib inconclusive, 4MU fluor inactive and A350 fluor inconclusive.
`Cc1cc(C(=O)NCCC2=CCCCC2)c(C)o1` gave AID923 inactive, CRE Fsk mod inconclusive, HADH2 inhib inconclusive, HSD17B inhib inactive, 4MU fluor inactive and A350 fluor inactive.
Screening Cc1ccccc1NS(=O)(=O)c1ccc(OCC(=O)N2CCCC2)cc1 returned AID923 inactive, CRE Fsk mod inactive, HADH2 inhib inactive, HSD17B inhib 32µM, 4MU fluor 4.3e-07M and A350 fluor 3.7e-07M.
For c1ccc2c(N3CCOCC3)nc(-c3ccoc3)nc2c1 the results were AID923 inactive, CRE Fsk mod 5µM, HADH2 inhib inactive, HSD17B inhib inactive, 4MU fluor inactive and A350 fluor inconclusive.
Screening COC(=O)C1CCN(C(=O)c2cc(OC)c(OC)c(OC)c2)CC1 returned AID923 inactive, CRE Fsk mod inactive, HADH2 inhib inactive, HSD17B inhib inactive, 4MU fluor inactive and A350 fluor inactive.
For CC(=O)N(CC(O)CN(C(C)=O)c1c(I)c(C(=O)NC[C@@H](O)CO)c(I)c(C(=O)NC[C@@H](O)CO)c1I)c1c(I)c(C(=O)NC[C@@H](O)CO)c(I)c(C(=O)NC[C@@H](O)CO)c1I the results were AID923 inactive, CRE Fsk mod inactive, HADH2 inhib inactive, HSD17B inhib inactive, 4MU fluor inactive and A350 fluor inactive.
CCOC(=O)Cc1csc(SCC(=O)Nc2sc3c(c2C(N)=O)CCC3)n1 was read as AID923 inactive, CRE Fsk mod inactive, HADH2 inhib inconclusive, HSD17B inhib inconclusive, 4MU fluor inactive and A350 fluor inactive.
`Cc1occc1C(=O)Nc1cc(=O)n(C)c(=O)n1C` gave AID923 inactive, CRE Fsk mod inconclusive, HADH2 inhib inactive, HSD17B inhib inactive, 4MU fluor inactive and A350 fluor inactive.
`CCOC(=O)OCC1C=C[C@H](c2cc(-c3ccccc3)ccc2O)C(c2ccc(C(C)=O)cc2)O1` (stereo partly specified) gave AID923 inactive[11.5 µM], HADH2 inhib inactive[11.4 µM] and HSD17B inhib inactive[11.4 µM].
Screening COc1ccc(CNC(=O)c2cccc(N(C)C)c2)cc1 returned AID923 inactive, CRE Fsk mod inactive, HADH2 inhib inconclusive, HSD17B inhib inactive, 4MU fluor 1e-08M and A350 fluor 1.2e-08M.
COc1ccccc1OCc1nc2c3c(-c4ccccc4)c(-c4ccccc4)oc3ncn2n1 was read as AID923 inactive, CRE Fsk mod inactive, HADH2 inhib inactive, HSD17B inhib inactive, 4MU fluor inconclusive and A350 fluor inconclusive.
For NCCNC(=S)S the results were AID923 inactive[11.5 µM], CRE Fsk mod inactive[7.6 µM], HADH2 inhib 0.5µM, HSD17B inhib inactive[11.4 µM], 4MU fluor inactive and A350 fluor inactive.
CCOC(=O)N1CCN(S(=O)(=O)c2ccc3c(c2)CCN3C(=O)CC)CC1 was read as AID923 inactive, CRE Fsk mod inactive, HADH2 inhib inactive, HSD17B inhib inactive, 4MU fluor 5e-08M and A350 fluor 4.8e-08M.
`CCCCCCCCCCCCCCC1CO1` (stereo unspecified) gave AID923 inactive, CRE Fsk mod inactive, HADH2 inhib inactive and HSD17B inhib inactive.
For O=C1CC2(CCCC2)CC(=O)N1CCCCNC[C@H]1COc2ccccc2O1 the results were AID923 inactive, CRE Fsk mod inactive, HADH2 inhib inactive and HSD17B inhib inactive.
Screening CCN(CC)CCCNC(=O)c1ccc(-n2c(=O)c(=O)[nH]c3ccccc32)cc1 returned AID923 inactive, HADH2 inhib inactive and HSD17B inhib inactive.
Screening Cc1ccc2cccc(SCC(=O)NCc3ccco3)c2n1 returned AID923 inactive, CRE Fsk mod inactive, HADH2 inhib inconclusive, HSD17B inhib 25µM, 4MU fluor 2.2e-08M and A350 fluor 2.8e-08M.
